Shiga inhibitor = A qHTS for Small Molecule Inhibitors of Shiga Toxin. Vero cells, Shiga toxin protein synthesis inhibition reporter. inhibition, % at 38.7 µM. hit rate 9.2% among 290,000. AID 2315, 2010; in the data active = inhibition mostly above about 28%, no sharp cut-off; inactive = mostly below about 43%
TbPYK inhibitor = qHTS of Trypanosoma Brucei Inhibitors | pyruvate kinase (Trypanosoma brucei), Q57TT1 | TbPYK enzyme, Kinase-Glo Plus ATP luminescence, 45 min | Potency, µM (highest dose often 76.8 µM), hits mostly inhibitors | hit rate 0.12% among 410,000 | AID 624173, 2012; note: nearly all actives have a fitted effect of over 50% in size
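T. brucei PYK with substrate was exposed to pin-transferred compounds across a concentration series, then started with 130 uM ADP (final). After 45 min at room temperature, Kinase-Glo Plus luminescence was read, normalized and curve-fitted.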
CHX counter = Cycloheximide Counterscreen for Small Molecule Inhibitors of Shiga Toxin | cell reporter, cycloheximide protein synthesis inhibition counterscreen | max response, % | hit rate 12% among 300,000 | AID 2314, 2010; in the data active = max response mostly above about 13%, no sharp cut-off; inactive = mostly below about 14%; note: read at 38.3 µM for the half of the compounds with a filed dose
Giardia FBPA inh = qHTS Assay for Inhibitors of Fructose-1,6-bisphosphate Aldolase from Giardia Lamblia; purified Giardia FBPA; AID 2451, 2010; Potency, µM (highest dose often 59.6 µM), usual class: inhibitors; hit rate 0.71% among 290,000; A8B2U2; note: nearly all actives have a fitted effect of over 55% in size
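Giardia FBPA (40 nM reagent) was preincubated 10 min at RT with compound (up to 57.5 uM final), then substrate plus GAPDH/TPI/NAD/arsenate coupling system with diaphorase/resazurin was added; resorufin fluorescence (525/598 nm) was read after 20 min.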
LmPK inhibitor = qHTS Assay for Inhibitors of Leishmania Mexicana Pyruvate Kinase (LmPK). Q27686. purified LmPK, Kinase-Glo ATP luminescence, 1 h. Potency, µM (top dose mostly 57.5 µM), usual class: inhibitors. hit rate 0.37% among 290,000. AID 1721, 2009
Target sequence (Q27686 whole entry, looked up): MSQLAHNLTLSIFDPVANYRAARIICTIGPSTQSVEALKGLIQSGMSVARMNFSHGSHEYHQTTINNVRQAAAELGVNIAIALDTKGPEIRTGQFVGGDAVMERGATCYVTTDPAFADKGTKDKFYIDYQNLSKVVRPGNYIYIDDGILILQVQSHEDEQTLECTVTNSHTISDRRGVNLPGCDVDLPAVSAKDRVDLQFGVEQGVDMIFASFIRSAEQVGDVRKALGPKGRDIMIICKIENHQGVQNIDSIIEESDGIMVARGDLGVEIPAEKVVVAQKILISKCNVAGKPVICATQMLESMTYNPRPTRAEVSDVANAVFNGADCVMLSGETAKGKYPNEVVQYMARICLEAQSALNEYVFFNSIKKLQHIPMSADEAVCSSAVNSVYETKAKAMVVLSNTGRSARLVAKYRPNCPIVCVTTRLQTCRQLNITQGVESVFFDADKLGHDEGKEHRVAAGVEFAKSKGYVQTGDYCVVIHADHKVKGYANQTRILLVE
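0.1 nM LmPK, 0.5 mM PEP, 0.1 mM ADP; 50 mM imidazole pH 7.2, 7 mM MgCl2, 50 mM KCl; 1 h RT. Kinase-Glo luminescence readout, normalized to no-enzyme (full inhibition) and uninhibited wells.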
RE007 growth inh = qHTS Assay for Inhibitors of the HIV-1 protein Vpr. hit rate 0.21% among 360,000. Potency, µM (highest dose often 92.2 µM), most hits filed as inhibitors. S. pombe RE007 Vpr strain, BacTiter-Glo ATP luminescence, 24 h. AID 651644, 2012; active = well fitted falling curve with a large enough effect; inconclusive = small, poorly fitted or top-dose-only effect; inactive = no such curve, though single readings can be large or run the other way; note: nearly all actives have a fitted effect of over 50% in size
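Fission yeast RE007 carrying one integrated HIV-1 vpr copy, seeded at OD 0.01 in PMG+AL medium with 23 nL pinned compound. Grown 24 h at 30 degrees; viability read by BacTiter-Glo luminescence after 5 min.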
Numbers stand for hits; i = inactive; ? = inconclusive; nt = not tested or not shown; + = active, no number; ! = not active in a repeat; [ ] = dose if it differs, or a comment. Only a selection was taken, and hits are over-represented in it overall. Unless noted, calls come from the whole dose curve; as a rule, active = well fitted curve in the direction sought with a large enough effect; inconclusive = small, poorly fitted or top-dose-only effect, or another doubt; inactive = no such curve, though single readings can be large; an effect the other way counts as inactive or inconclusive.

SMILES	Shiga inhibitor	TbPYK inhibitor	CHX counter	Giardia FBPA inh	LmPK inhibitor	RE007 growth inh
CC(C)c1csc(CN2CCC(CO)(Cc3cccc(F)c3)CC2)n1	i	i	i	i	i	i
CCOc1ccccc1CNC(=O)c1ccc(NC(=O)C2=CSCCO2)cc1	i	i	18	nt	i	i
O=[N+]([O-])c1cc(CN2CCCC2)c2cccnc2c1O	i	i	i	18µM	i	i
Nc1nc(-c2ccccc2Cl)cs1	nt	i	nt	nt	nt	i
Oc1ccc(/C=N/NC(=S)N2CCOCC2)cc1	i	i	30	i	i	i
O=c1c2ccccc2ncn1-c1ccc(Cl)cc1	41.7!	i	28.5	i	i	i
CC1=NN(C(N)=S)C(=O)C1N=Nc1ccc(Cl)cc1 (configuration not stated)	76.5	i	32.6	i	i	i
C#CCN1C(=O)S/C(=C\c2ccc(-c3ccc(C(=O)O)cc3C)o2)C1=O	42	i	39	i	i	i
Cc1cccc(C(=O)NC(C(=O)Nc2nc(-c3ccccn3)cs2)C(C)C)c1 (configuration not stated)	i	i	i	i	i	i
O=C(COc1cccc(Cl)c1Cl)NC1CC1	nt	i	nt	nt	nt	i
Cc1ccc(OCC(=O)OCC(=O)NC2CCS(=O)(=O)C2)cc1C (configuration not stated)	nt	i	nt	nt	nt	i
COc1ccc(Nc2ncnc3c2c(C)c(C)n3CCCN(C)C)cc1	70	i	47	i	i	i
O=[N+]([O-])c1ccc(F)cc1OCc1nc(-c2cccs2)no1	95	i	41	i	i	i
CCCS(=O)(=O)NCCc1cc2cc(C)c(C)cc2[nH]c1=O	i	i	i	i	i	i
Cc1ccc(NCC(=O)N/N=C/c2cccc(Br)c2)cc1	i	i	i	i	i	i
COc1ncnc2c1ncn2CCCNCc1ccccn1	nt	i	nt	nt	nt	i
CN(C(=O)c1nn(C)c2c1COc1ccccc1-2)c1cccc(C(F)(F)F)c1	nt	i	nt	nt	nt	nt
CCOc1ccccc1OCCn1ncc2ccc(OC)c(OC)c2c1=O	i	i	18.1	i	i	i
Cc1cc(N(C)C)ccc1N=Nc1ccc2ncccc2c1	95.4	i	52.2	i	i	nt
O=C(NC1CCCCCC1)c1ccc2c(=O)n3c(nc2c1)CCCCC3	i	i	31.3	i	i	i
Oc1ccc(C[C@H]2CNC(=S)N2CC2CCCN2C[C@H](Cc2ccc(O)cc2)N2C[C@H](Cc3ccccc3)N(CC3CCCCC3)C2=S)cc1 (some centres not stated)	nt	i	nt	nt	nt	i
COCCn1c(=O)c(-c2ccccc2)nc2cnc(Oc3ccccc3)nc21	nt	i	nt	i	nt	nt
Cc1cccc(/N=C/c2sc3ccccc3c2O)n1	39	i	44	i	?	i
CCOC(=O)[C@]12CCC=C1N(Cc1cccc3ccccc13)C(=O)[C@H](CC(=O)N1CCCC1)C2	nt	i	nt	nt	nt	i
CC(C)CCNC(=S)Nc1ccc([N+](=O)[O-])cc1	i	i	30	i	i	i
SMILES	Shiga inhibitor	TbPYK inhibitor	CHX counter	Giardia FBPA inh	LmPK inhibitor	RE007 growth inh
COCC(=O)N1CCC2(CC1)CCN(C(=O)Nc1cccc(F)c1)CC2	nt	i	nt	i	nt	nt
CCCN(CC(=O)Nc1ccccc1C)C(=O)C1CC(=O)N(Cc2ccccc2)C1 (configuration not stated)	nt	i	nt	nt	nt	i
NC(=S)N/N=C/c1coc2cc(Br)ccc2c1=O	i	i	i	i	i	?
O=C(Cn1ccc([N+](=O)[O-])n1)Nc1nc2ccccc2s1	86	i	i	i	i	i
CC(/C=C/c1ccccc1)=N\NC(N)=S	52	i	27	i	i	i
CCN1CCC(N(Cc2cccc(OC)c2)C(=O)Nc2ccc(C)cc2Cl)CC1	nt	i	nt	nt	nt	nt
O=C(CCCc1ccccc1)Nc1cccnc1	66	i	19	i	i	i
COc1ccc(/C=C2\CCC(C3CCCC3)C2=O)cc1 (configuration not stated)	93	i	51	i	i	i
O=C(NC1=NCCS1)c1sc2cc(F)ccc2c1Cl	96	i	77	i	i	i
COc1ccc(NC(=O)/C(C#N)=C\c2ccc(-c3cccc(C(=O)O)c3C)o2)cc1	35	i	21	i	i	i
N/C(=N\OC(=O)CC1CCCCC1)c1ccc(Br)cc1	i	i	i	nt	i	i
CN(C)c1cccc(C(=O)NC2CCCc3ccccc32)c1 (configuration not stated)	i	i	i	i	i	i
CCCCn1c(N)c(N(C(=O)CSc2nncn2-c2ccccc2)C2CCCC2)c(=O)[nH]c1=O	nt	i	nt	nt	nt	i
COc1ccc(C2=Nc3ccccc3N(C(=O)c3ccc4ncccc4c3)C2C(=O)NC2CCCC2)cc1 (configuration not stated)	nt	nt	nt	nt	nt	i
CCN(CC)CCNC(=O)c1ccc(NC(=O)C2CCN(c3ncnc4sc(C)c(C)c34)CC2)cc1	i	i	i	nt	i	i
COc1ccc(/C=C/c2cc(=O)c3cc(Cl)ccc3o2)cc1	i	i	i	i	i	i
N#C/C(=C\c1cccnc1)c1ccccn1	i	i	11	i	i	i
Cc1cccc(NC(=O)c2oc3ccc(S(=O)(=O)N4CCCCC4)cc3c2C)c1C	nt	i	nt	nt	nt	nt
O=C(N/N=C/c1cc(Br)ccc1O)c1cccc(N2CCCC2=O)c1	i	i	i	?	i	i
O=C(CNC(=O)c1sc2ccccc2c1Cl)NCc1ccc(F)cc1	nt	i	nt	nt	nt	i
Cc1cc(C)n(CCc2nc(-c3ccc(F)cc3)cs2)n1	78	i	36	i	i	i
Cc1cccc(CNC(=O)c2ccc3nc(Cc4ccccc4)oc3c2)c1	nt	i	nt	nt	nt	nt
CN(C)S(=O)(=O)Oc1cccc(C(=O)Nc2ccc(Cl)cc2)c1	152.8	i	44.7	i	i	i
CCOC(=O)c1noc2ncnc(Nc3cc(Cl)c(OC)cc3OC)c12	nt	i	nt	nt	nt	nt
O=C(c1cc(-c2ccc3c(c2)OCO3)on1)N1CCOCC1	+	i	20	i	?	i
SMILES	Shiga inhibitor	TbPYK inhibitor	CHX counter	Giardia FBPA inh	LmPK inhibitor	RE007 growth inh
CCOC(=O)C1CCCN(C(=O)c2ccc3oc(Cc4ccccc4)nc3c2)C1 (configuration not stated)	76	i	48	nt	i	i
CC1Cc2cc(S(=O)(=O)N3CCC(C(=O)NCc4ccco4)CC3)ccc2N1C(=O)C1CCC1 (configuration not stated)	i	i	i	i	i	i
CCOc1ccc(-c2nnc(N(CC)C(=O)C3CCC3)s2)cc1	53	i	28	i	i	i
CSc1ccc(CN2CCC(C)(Oc3ccc(C(C)=O)cc3)C2)cc1 (configuration not stated)	nt	i	nt	nt	nt	i
COC(=O)c1ccc(COc2cc(O)c3c(c2)OC(C)(C)CC3=O)cc1	i	i	i	i	i	i
O=c1c2ccccc2nnn1-c1ccc(Br)cc1	96.7	i	43.8	i	i	i
CC(=O)Nc1ccc(S(=O)(=O)Nc2ccc([N+](=O)[O-])cc2)cc1	nt	i	nt	i	nt	nt

From PubChem
